Assay results taken from PubChem BioAssay AID652104 (National Center for Advancing Translational Sciences (NCATS), 2013).
The whole screen tested about 410,000 compounds, of which about 7,200 (1.8%) were called active. Roughly 7% stayed inconclusive and do not appear here. The call rests on the fitted dose curve; in most records, active means well fitted activation curve with a large enough effect; inconclusive means small, poorly fitted or top-dose-only effect, or another doubt; inactive means no such curve, though single readings can be large or run the other way. Many of the other results were omitted from the sample, so actives are more common in it than they were.

Assay: qHTS of TDP-43 Inhibitors; further: nearly all actives have a fitted effect of over 50% in size
Conditions: TDP-43 expressing yeast growth rescue, BacTiter-Glo, 24 h; series mostly up to 46.1 µM
Outline: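 Yeast cells expressing TDP-43 under galactose induction are exposed to compounds for 24 hr at 30 deg C. BacTiter-Glo luminescence measures growth, so protective compounds score as activators.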
Potency means the concentration at half of the fitted maximal effect.

Potency, inactive:
COc1ccc(-n2ccn(CC(=O)Nc3ccc(C)c(C)c3)c(=O)c2=O)cc1OC
CC(=O)Nc1ccc2nc(SCCOc3cc(C)cc(C)c3)sc2c1
CCN(CC)c1ccc(NC(=O)CN2C(=O)c3cccnc3Oc3ccc(Cl)cc32)c(C)c1
CCOC(=O)C1C(=O)NC(N2CCN(c3ccccc3)CC2)=NC1c1ccco1 (stereo not given)
CC(C)OP(=O)(OC(C)C)C(Nc1ccccc1)c1cccc([N+](=O)[O-])c1 (stereo not given)
COc1ccc(Cn2ccnc2SCC(=O)Nc2ccc3c(c2)OCO3)cc1
Cc1ccc(OCCSc2nc(-c3cccs3)nc3cc(=O)[nH]n23)cc1Cl
Cc1ccc(-c2cc(C(=O)Oc3ccccc3Cl)no2)cc1C
COc1ccccc1CCC(=O)NNC(=O)c1ccncc1
COc1cc(NC(=O)CSc2nc3nc(C)c(Cc4ccc(C)cc4)c(C)n3n2)cc(OC)c1OC
COc1ccccc1N1CCN(C2C(=O)c3ccccc3N2C(C)=O)CC1 (stereo not given)
Nc1c(C(=O)O)cnn1-c1ccccc1
COc1cccc(C(O)c2nc3ccccc3n2C)c1 (stereo not given)
COc1cc(NC(=O)CSc2ccc(-c3cccnc3)nn2)cc(OC)c1
COc1ccc(CNC(=O)CCc2c(C)nn(-c3ccc(N4CCCC4)nn3)c2C)cc1
Cc1ccc2cccc(NC(=O)c3cccc4ccccc34)c2n1
CCOc1ccc(N2CC(C)Cn3c2nc2c3c(=O)n(Cc3c(F)cccc3Cl)c(=O)n2C)cc1 (stereo not given)
Cc1ccccc1C(=O)O
Cc1cccc(CCNS(=O)(=O)c2ccc(S(=O)(=O)NC3CCCC3)cc2)c1
Cc1c(CNC2CCCCC2)c(C(=O)O)c(C)n1Cc1cccc(Cl)c1
O=C(CSc1nc2c(c(=O)[nH]1)CN(Cc1ccc(F)cc1)CC2)Nc1ccccc1Cl
COc1nc(N=C(N)N)nc2c(C)cccc12
COc1ccccc1CN(C)C(=O)c1cc2ccccc2o1
O=C(CCCn1c(=O)c2cccn2c2cccnc21)NCc1ccc(F)cc1

Potency, active:
Cc1cc(C)nc(-n2ncc3c2CC(c2ccc(C(C)C)cc2)CC3=O)n1 (stereo not given) 28.2 µM
COc1ccc(-c2cc(C(=O)N(C)Cc3ccccc3)c3ccccc3n2)cc1 14.1 µM
COC(=O)CNC(c1ccccc1Cl)c1cc(Br)ccc1NC(=O)CCN1CCOCC1 (stereo not given) 17.8 µM
CC(=O)Nc1cc(-c2ccccc2F)cn2c(-c3cccc(C(F)(F)F)c3)cnc12 31.6 µM
COc1ccc(-c2csc(Nc3ccccn3)n2)cc1 3.55 µM
Cc1ccc2c(c1)c1ncnc(N3CCc4ccccc4C3)c1n2C 22.4 µM
